Bioassay records (PubChem)
Most compounds without a hit are left out; they make up all but 2.1% or so of the library.
D2 ag-1 = HTS Assay for Allosteric Agonists of the Human D2 Dopamine Receptor: Primary Screen for Agonists; D(2) dopamine receptor (Homo sapiens), P14416; HEK293 T-REx D2 cells, calcium flux agonist mode; activation, % at 2 µM; hit rate 0.53% among 340,000; AID 485358, 2010;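 active = activation over 3 SD above normal in the single-dose calcium agonist read, cut at about 30% in these data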; note: 0% is about no effect
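Agonism is scored from calcium flux in a force-coupled, inducible HEK293 cell line expressing D2, read kinetically for 180 s after compound addition against dopamine controls.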
LDHA inh = qHTS assay for inhibitors of human lactate dehydrogenase | purified LDHA, NADH/diaphorase-resazurin fluorescence; active compounds read low | L-lactate dehydrogenase A chain (Homo sapiens), P00338 | hit rate 0.15% among 480,000 | activity change, % (values are at about 110 or 230 µM); in the data active = activity change below about -30%; inconclusive = mostly about -25% to -30%;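 note: plate controls were DMSO wells for no effect and wells without enzyme for full effect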
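Human LDH5 at 2 nM final in Tris HCl pH 7.4 with 0.06 mM NADH and 0.2 mM pyruvate, reacted 5 minutes at room temperature. Remaining NADH coupled via diaphorase/resazurin; resorufin fluorescence read at 0 and 20 minutes, normalized to enzyme-free and DMSO wells.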
D2 antagonist = HTS Assay for Allosteric Antagonists of the Human D2 Dopamine Receptor: Primary Screen for Antagonists. inhibition, % at 10 µM. AID 485344, 2010. HEK293 TREx D2 cells, calcium flux, dopamine EC80. hit rate 2% among 340,000; in the data active = inhibition above about 30%; inactive = below that, where a call was filed; note: 0% is about no effect
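Read-out: kinetic calcium fluorescence (1 cycle/s) in inducible HEK293 T-REx D2 cells after an EC80 dopamine addition that followed 180 s compound preincubation. Loss of the dopamine response indicates antagonism.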
D2 ag-2 = Beta-Arrestin HTS for Positive Allosteric Modulators of the Human D2 Dopamine Receptor: Agonists | activation, % (test concentration not listed) | hit rate 0.084% among 360,000 | DiscoveRx PathHunter D2 beta-arrestin, luminescence, 90 min; 100% = 57 uM dopamine signal; in the data active = activation above about 40%; inconclusive = between about 15% and that limit
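DiscoveRx PathHunter D2 beta-arrestin cells (2,100/well) attached overnight, then compound-stimulated 90 min at 37 C in HBSS/10 mM HEPES/0.1% Tween-20 buffer; beta-galactosidase complementation read by luminescence after 1 h at ambient temperature. Dopamine 57 uM final (EC100) as control.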
D2 PAM-1 = Beta-Arrestin HTS for Positive Allosteric Modulators of the Human D2 Dopamine Receptor: Potentiators; D(2) dopamine receptor (Homo sapiens), P14416; DiscoveRx D2 beta-arrestin cells, luminescence, 90 min; 100% = 57 uM dopamine signal; potentiation, % (test concentration not listed); hit rate 0.23% among 360,000; in the data active = potentiation above about 50%; inconclusive = mostly about 30% to 49%
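PathHunter beta-arrestin assay in DiscoveRx D2 cells. Compounds were added with an EC20 of dopamine (50 nM final) for 90 min at 37 deg C. Luminescence was read 1 h after detection reagent, with 57 uM dopamine as the EC100 control.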
D2 PAM-2 = HTS Assay for Positive Allosteric Modulators of the Human D2 Dopamine Receptor: Primary Screen for Potentiators | D(2) dopamine receptor (Homo sapiens), P14416 | hit rate 0.34% among 340,000 | potentiation, % at 10 µM | HEK293 T-REx D2, calcium flux, EC20 dopamine potentiation;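 active = potentiation over 3 SD above the plate norm, cut at about 30% in these data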; note: 0% is about no effect
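Potentiation of an EC20 dopamine calcium response is measured in a force-coupled, tetracycline-inducible Hek293 Trex D2 line. Compound-only kinetic reads over 180 s flag agonists before dopamine addition.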
D3 arrestin ag = qHTS of D3 Dopamine Receptor Agonist: D3 Dopamine Receptor B-arrestin Agonist Confirmatory Assay; shares compounds with D2 ag-1; DiscoveRx D3 beta-arrestin cells, luminescence, 90 min; Potency, µM (doses to about 76.9 µM), for inactives: top-dose activation, actives largely listed as activators; hit rate 4% among 2,300; AID 720506, 2013;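 note: potency is the fitted concentration of half-maximal effect; 100% = dopamine control response; nearly all actives have a fitted effect of over 70% in size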
Target sequence (P35462 whole entry, looked up): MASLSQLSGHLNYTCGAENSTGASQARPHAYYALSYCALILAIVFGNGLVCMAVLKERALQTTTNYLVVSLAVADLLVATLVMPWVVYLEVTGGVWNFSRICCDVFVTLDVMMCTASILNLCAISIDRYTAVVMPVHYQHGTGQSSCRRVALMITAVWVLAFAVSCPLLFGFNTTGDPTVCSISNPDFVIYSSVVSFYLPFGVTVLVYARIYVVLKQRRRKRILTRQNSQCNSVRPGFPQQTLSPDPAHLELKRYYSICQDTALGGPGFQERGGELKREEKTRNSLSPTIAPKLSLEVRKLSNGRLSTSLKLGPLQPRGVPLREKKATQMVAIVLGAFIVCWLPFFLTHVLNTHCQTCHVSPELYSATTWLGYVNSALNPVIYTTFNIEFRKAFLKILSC
D2 ag-3 = qHTS of D3 Dopamine Receptor Agonist: D2 Dopamine Receptor B-arrestin Agonist Counterscreen. shares compounds with D2 ag-1. DiscoveRx PathHunter D2 beta-arrestin, luminescence, 90 min; response scale: percent relative to full dopamine signal. Potency, µM (top dose mostly 76.9 µM), for inactives: top-dose activation, most hits filed as activators. hit rate 5.9% among 2,300; note: potency is the fitted concentration of half-maximal effect; % of control where 0% means no effect; nearly all actives have a fitted effect of over 70% in size
Numbers without * were called inactive; ? = inconclusive; / = no result given. Unless noted, calls come from the whole dose curve; as a rule, active = well fitted activation curve with a large enough effect; inconclusive = small, poorly fitted or top-dose-only effect; inactive = flat fitted curve, though single readings scatter.

SMILES	D2 ag-1	LDHA inh	D2 antagonist	D2 ag-2	D2 PAM-1	D2 PAM-2	D3 arrestin ag	D2 ag-3
Cc1ccc(C)c(NS(=O)(=O)c2ccc(-c3ccc(=O)[nH]n3)o2)c1	44.4*	-0.7	5.6	7.6	1.7	-8.6	-0.9%	21.6%
CC(C)Sc1ccc(C(=O)NCC(O)c2ccccc2)cc1 (stereo not drawn)	/	0.6	/	/	/	/	/	/
Cc1ccc(C(=O)/C=C/c2ccc(-c3ccccc3Br)o2)cc1	/	-0.3	/	/	/	/	/	/
COC(=O)c1cc2c(ccn2-c2ccc(F)cc2)n1CC(C)C	-0.2	12.3	14.6	-2.8	-5.3	12.3	/	/
CCOC(=O)c1[nH]c2ccc(F)cc2c1NC(=O)c1ccccc1F	/	0.4	/	/	/	/	/	/
COc1ccc(NC2=NCCCCC2)cc1	0.1	0.0	10.4	-2.1	-6.9	0.0	/	/
COc1cc(OC)cc(-c2c(-c3cccs3)c3cc(-c4ccc(SC)cc4)ccc3n2C)c1	-0.3	0.3	57.7*	1.9	-1.9	0.7	6.8%	0.6%
CCOC(=O)N1CCC(Nc2c(NCCN3CCN(c4ccccc4F)CC3)c(=O)c2=O)CC1	42.8*	-8.3	23.5	2.5	-11.2	-9.2	?	2.9%
CCOC(=O)C1CCN(CC(O)COc2ccc(C(C)(C)C)cc2)CC1 (stereo not drawn)	0.3	2.6	26.4	?	-6.6	6.4	/	/
N#CCC(=O)Nc1ccc(C(=O)NNC(=O)CCN2CCN(c3ccccc3)CC2)cc1	/	-13.1	/	?	-0.7	/	?	?
COc1ccc(-c2c(-c3cc(OC)cc(OC)c3)n(C)c3ccc(-c4ccc(S(N)(=O)=O)cc4)cc23)cc1	0.5	0.6	-6.6	-2.0	-6.5	-4.8	-3.5%	5.1%
COc1ccc(-c2c(-c3cc(OC)cc(OC)c3)n(C)c3ccc(-c4cnc(N)nc4)cc23)cc1	/	-6.6	/	-4.2	-4.0	/	/	/
Cc1cc(C)c(NC(=O)CS(=O)CC(=O)Nc2ccc(N3CCOCC3)cc2)c(C)c1 (stereo not drawn)	0.0	-10.3	0.2	1.3	-3.1	7.6	/	/
CC1Sc2c(C(C)(C)C)cc(C(C)(C)C)c(O)c2OC1=O (stereo not drawn)	/	-11.8	/	/	/	/	/	/
CCOc1cc(CNCCc2ccc(S(N)(=O)=O)cc2)ccc1OCc1ccc(Cl)cc1	2.0	-4.8	64.9*	3.7	11.8	-1.7	?	?
CN1CCc2c(sc(NC(=O)c3ccc(C(=O)c4ccccc4)cc3)c2C(N)=O)C1	69.1*	-2.1	37.1*	-1.0	-4.5	-13.3	-9.2%	-0.9%
COCc1c(C(=O)N2CCN(CCOc3ccccc3)CC2)oc2ccccc12	80.3*	-7.1	77.5*	?	9.8	-22.2	0.316µM*	?
Cc1ccc(/C=C/S(=O)(=O)NCC(=O)OCC(=O)c2c[nH]c3ccccc23)cc1	/	5.5	/	/	/	/	/	/
Cc1ccccc1C(=O)NCC(c1ccccc1)c1c[nH]c2ccccc12 (stereo not drawn)	/	10.6	/	/	/	/	/	/
O=C(N1CCOCC1)n1nnc2ccccc21	-1.9	1.0	2.2	-0.6	-1.6	1.0	/	/
O=S(=O)(c1ccccc1F)N1CCN(CCOc2ccccc2)CC1	31.5*	-5.1	39.0*	-1.1	-28.4	-21.2	21.4%	16.4%
CC1(C)CC(=O)C2=C(C1)OC(N)=C(C#N)C21CCN(Cc2ccccc2)CC1	3.0	6.8	-15.7	2.4	-22.3	6.6	/	/
CC(C)(C)OC(=O)N1CCN(C(=O)c2[nH]cnc2C(=O)NCc2ccccc2)CC1	0.1	-5.6	-3.1	-3.5	-9.7	-3.0	-2.9%	-2.3%
Cc1cc(=O)oc2cc(OCCC(C)C)ccc12	/	-11.2	/	/	/	/	/	/
Cc1coc(C)c1C(=O)Nc1ccc2ccccc2c1	-0.4	5.2	4.3	-1.6	-10.2	2.5	-6.8%	-2.3%
SMILES	D2 ag-1	LDHA inh	D2 antagonist	D2 ag-2	D2 PAM-1	D2 PAM-2	D3 arrestin ag	D2 ag-3
Cc1[nH]c2ccc(F)cc2c1C(=O)CCl	/	4.8	/	/	/	/	/	/
O=C(c1ccc(F)cc1)C1CCN(Cc2ccccc2F)CC1	/	-5.5	/	-6.5	-19.8	/	/	/
CCCc1nnc(NC(=O)CCC(=O)Nc2ccc(Br)cc2)s1	0.5	-4.3	12.2	-2.1	-15.9	-23.6	/	/
COc1ccc(-n2nc3ccc(NC(=O)c4ccccc4Br)cc3n2)cc1	/	0.4	/	/	/	/	/	/
CC(C)[C@H](Nc1ccc(S(=O)(=O)N2CCOCC2)cc1[N+](=O)[O-])C(=O)OCC(=O)N(C(C)C)C(C)C	1.5	-2.5	23.4	-0.4	-9.8	0.7	-9.1%	7.5%
COC(=O)c1c(-c2ccccc2OC)sc2ccccc12	-0.2	-8.7	-7.7	-0.6	-5.1	-2.9	-4.7%	-1.8%
Cc1cccc(-n2nnnc2C2(Nc3ccccc3)CCCC2)c1	/	3.5	/	/	/	/	/	/
O=C(NC1CC1)c1ccc(NS(=O)(=O)c2ccccc2C(F)(F)F)cc1	/	0.2	/	/	/	/	/	/
CC(C)N1CCc2c(sc(NC(=S)NC(=O)c3ccccc3)c2C#N)C1	3.4	1.1	0.7	-9.0	-8.7	0.7	/	/
CCN(CC(=O)Nc1ccc(OC)cc1)C(=O)COc1cccc2c1OC(C)(C)C2	-0.2	-4.9	22.4	0.7	-8.7	-8.6	/	/
COc1ccccc1N1CCN(C2CCN(C(=O)c3ccc(F)cc3)CC2)CC1	27.6	-4.4	25.0	-2.6	-5.3	-20.3	-16.8%	2.3%
Cc1cccc(C)c1NC(=S)NCCc1ccc(O)c(O)c1	57.5*	9.3	67.3*	4.8	7.2	-19.6	-8.5%	?
Cc1ccc(-c2ccc(CCC(=O)O)n2NC(N)=S)cc1	2.4	-1.6	-8.1	0.2	-20.3	3.8	/	/
